From PubChem BioAssay (NCATS)
Inconclusive results are not listed. Active and inactive are the calls of the source. Unless noted, calls follow the shape of the full dose curve.

Legend:
[1] = target: Estrogen receptor (Homo sapiens) (UniProt P03372); assay: qHTS assay for small molecule antagonists of estrogen receptor alpha signaling (AID 588513; active = well fitted curve in the direction sought with a large enough effect in the signal ratio, with a control signal flat, not every such curve was filed as active; the % refers to the signal ratio; also: % is scaled to controls: 0 for no effect and ±100 for the full control effect)
Sequence of Estrogen receptor (Homo sapiens) (P03372 whole entry, looked up): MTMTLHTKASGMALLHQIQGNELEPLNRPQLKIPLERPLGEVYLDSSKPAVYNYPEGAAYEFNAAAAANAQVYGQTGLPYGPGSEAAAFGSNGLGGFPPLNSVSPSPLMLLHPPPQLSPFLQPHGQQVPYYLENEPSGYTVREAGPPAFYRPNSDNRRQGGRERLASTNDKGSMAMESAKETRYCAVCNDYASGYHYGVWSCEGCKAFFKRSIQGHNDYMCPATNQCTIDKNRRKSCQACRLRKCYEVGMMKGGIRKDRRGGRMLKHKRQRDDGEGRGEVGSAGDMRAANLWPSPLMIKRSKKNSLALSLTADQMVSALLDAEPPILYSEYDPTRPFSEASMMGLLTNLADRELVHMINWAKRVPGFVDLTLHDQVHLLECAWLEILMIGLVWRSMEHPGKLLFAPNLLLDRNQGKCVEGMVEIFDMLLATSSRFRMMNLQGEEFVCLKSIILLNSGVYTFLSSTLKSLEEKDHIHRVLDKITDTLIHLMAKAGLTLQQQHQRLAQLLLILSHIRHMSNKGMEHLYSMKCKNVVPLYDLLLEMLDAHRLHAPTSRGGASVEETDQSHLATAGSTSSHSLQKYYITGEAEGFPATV
In short: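 Cells were plated at 5000/well and incubated 4 h at 37 C. Compounds were added as 1:2 dilution series, duplicates. 17-beta-estradiol (0.5nM final) was added for 18 h before CCF4 detection.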

[2] = target: Estrogen receptor (Homo sapiens) (UniProt P03372); assay: qHTS assay for small molecule agonists of estrogen receptor alpha signaling (AID 588514); also: nearly all actives have a fitted effect of over 70% in size; also: potency is read from the fitted curve at half-maximal effect;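 as to activation: 0% = vehicle only and 100% = reference agonist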
In short: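 ER-alpha-UAS-bla GripTite HEK293 cells, 5000/well in 2% charcoal/dextran-stripped FBS medium, treated with compound titrations 18 h at 37 C. CCF4 beta-lactamase read by fluorescence after 2 h RT; normalised to 20 nM 17-beta-estradiol (100%) and DMSO (0%), Hill fit for EC50 and efficacy.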

[3] = qHTS assay for small molecule antagonists of peroxisome proliferator-activated receptor delta signaling (AID 588535); conditions: HEK293T PPARd-UAS-bla, beta-lactamase FRET ratio, 18 h; 460 nm channel;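 also: cells co-treated with a PPAR-delta agonist as stimulator during compound exposure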
In short: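 HEK293T PPAR-delta-UAS-bla cells, 4000/well, 2% charcoal/dextran FBS; 5 h 37 C; cpd titration; 18 h 37 C; CCF4 2 h RT; FI 460/530 nm; Hill fit → IC50, efficacy.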

[4] = target: Peroxisome proliferator-activated receptor gamma (Homo sapiens) (UniProt P37231); assay: qHTS assay for small molecule agonists of peroxisome proliferator-activated receptor gamma signaling (AID 588536; active = well fitted curve in the direction sought with a large enough effect in the signal ratio, with a control signal flat, not every such curve was filed as active; the % refers to the signal ratio;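 also: 0% = DMSO basal wells and 100% = rosiglitazone at 2 µM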)
Sequence of Peroxisome proliferator-activated receptor gamma (Homo sapiens) (P37231 whole entry, looked up): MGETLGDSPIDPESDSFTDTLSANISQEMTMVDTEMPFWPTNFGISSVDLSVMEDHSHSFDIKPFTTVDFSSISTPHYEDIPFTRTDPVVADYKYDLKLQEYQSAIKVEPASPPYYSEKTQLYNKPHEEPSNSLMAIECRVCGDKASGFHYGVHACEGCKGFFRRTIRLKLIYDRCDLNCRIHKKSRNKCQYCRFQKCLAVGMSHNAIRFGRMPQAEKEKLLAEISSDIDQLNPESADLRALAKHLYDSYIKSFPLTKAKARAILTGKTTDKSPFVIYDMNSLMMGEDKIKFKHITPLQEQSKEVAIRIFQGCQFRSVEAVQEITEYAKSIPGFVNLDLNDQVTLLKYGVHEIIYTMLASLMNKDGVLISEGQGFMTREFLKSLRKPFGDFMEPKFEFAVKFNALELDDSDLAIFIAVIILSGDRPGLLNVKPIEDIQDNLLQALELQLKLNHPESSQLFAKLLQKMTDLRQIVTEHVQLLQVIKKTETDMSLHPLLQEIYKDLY
In short: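 GeneBLAzer PPAR-gamma-UAS-bla HEK293 cells in 1% charcoal/dextran-treated FBS medium were treated 16 h at 37 C with compounds. Beta-lactamase activity was read by CCF4 ratio (460/530 nm). Response was normalized to 2 uM rosiglitazone (100%) and DMSO, then Hill-fitted for EC50 and efficacy.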

[5] = target: Vitamin D3 receptor (Homo sapiens) (UniProt P11473); assay: qHTS assay for small molecule agonists of vitamin D receptor signaling (AID 588543);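 also: 0% = DMSO basal and 100% = reference agonist control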
Sequence of Vitamin D3 receptor (Homo sapiens) (P11473 whole entry, looked up): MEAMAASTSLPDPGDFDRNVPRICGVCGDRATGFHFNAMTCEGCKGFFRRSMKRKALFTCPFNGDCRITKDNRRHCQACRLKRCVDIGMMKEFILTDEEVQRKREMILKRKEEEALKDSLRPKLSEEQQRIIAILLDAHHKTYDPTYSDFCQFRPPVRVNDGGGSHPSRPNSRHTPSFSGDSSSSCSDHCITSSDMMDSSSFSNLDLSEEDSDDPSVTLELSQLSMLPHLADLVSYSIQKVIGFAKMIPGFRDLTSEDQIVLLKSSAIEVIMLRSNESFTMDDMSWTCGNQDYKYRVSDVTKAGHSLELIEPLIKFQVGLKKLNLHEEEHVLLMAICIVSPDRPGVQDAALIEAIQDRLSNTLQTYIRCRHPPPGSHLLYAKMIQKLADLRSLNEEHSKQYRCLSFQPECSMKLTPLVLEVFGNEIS
In short: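 qHTS in agonist mode: compound titrations stimulate a VDR-driven β-lactamase reporter in HEK293T cells over 16 h at 37 °C. Response normalized to 50 nM 1α,25-dihydroxyvitamin D3 = 100%, DMSO = 0%; Hill fitting gives EC50 and maximal response.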

[6] = qHTS assay for small molecule agonists of retinoid X receptor alpha signaling (AID 588544); conditions: HEK293T RXRa-UAS-bla, beta-lactamase reporter, 18 h; 530 nm emission;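 as to activation: 0% = DMSO basal wells and 100% = reference agonist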
[7] = target: Retinoic acid receptor RXR-alpha (Homo sapiens) (UniProt P19793); assay: as above
Sequence of Retinoic acid receptor RXR-alpha (Homo sapiens) (P19793 whole entry, looked up): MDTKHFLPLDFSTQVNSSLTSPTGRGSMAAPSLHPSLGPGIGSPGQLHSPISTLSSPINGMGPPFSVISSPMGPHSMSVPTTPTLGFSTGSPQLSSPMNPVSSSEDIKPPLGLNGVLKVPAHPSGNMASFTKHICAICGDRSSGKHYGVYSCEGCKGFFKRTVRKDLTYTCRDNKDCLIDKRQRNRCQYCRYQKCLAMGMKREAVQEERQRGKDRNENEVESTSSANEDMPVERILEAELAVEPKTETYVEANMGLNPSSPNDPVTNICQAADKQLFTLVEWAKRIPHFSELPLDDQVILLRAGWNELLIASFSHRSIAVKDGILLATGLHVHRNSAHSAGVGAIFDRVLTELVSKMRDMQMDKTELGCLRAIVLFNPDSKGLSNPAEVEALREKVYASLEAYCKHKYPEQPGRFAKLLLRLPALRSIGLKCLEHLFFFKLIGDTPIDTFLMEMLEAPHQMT

[8] = target: Thyroid hormone receptor beta (Homo sapiens) (UniProt P10828); assay: qHTS assay for small molecule agonists of thyroid hormone receptor beta signaling (AID 588545)
Sequence of Thyroid hormone receptor beta (Homo sapiens) (P10828 whole entry, looked up): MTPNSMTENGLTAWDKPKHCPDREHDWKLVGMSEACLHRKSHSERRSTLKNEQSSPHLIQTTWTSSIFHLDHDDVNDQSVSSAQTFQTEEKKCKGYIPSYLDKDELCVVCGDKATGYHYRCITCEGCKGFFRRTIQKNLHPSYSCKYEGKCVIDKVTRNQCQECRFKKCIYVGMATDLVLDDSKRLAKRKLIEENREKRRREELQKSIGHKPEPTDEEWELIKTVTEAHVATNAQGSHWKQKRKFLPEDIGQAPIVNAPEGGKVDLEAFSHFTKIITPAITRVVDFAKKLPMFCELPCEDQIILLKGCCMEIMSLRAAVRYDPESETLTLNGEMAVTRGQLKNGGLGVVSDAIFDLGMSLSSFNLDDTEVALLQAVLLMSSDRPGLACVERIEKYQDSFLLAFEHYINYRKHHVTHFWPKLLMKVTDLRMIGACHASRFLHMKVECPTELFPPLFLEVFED
In short: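 Agonist-mode beta-lactamase reporter assay, HEK 293 cells, 2% charcoal/dextran FBS; cells plated 4 hrs, compound 18 hrs at 37 C, CCF4 2 hrs RT. Normalized to 10 nM T3 (100%) and DMSO (0%); Hill fit gives EC50, efficacy.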

[9] = qHTS assay for small molecule antagonists of retinoid X receptor alpha signaling (AID 588546; active = well fitted inhibition curve with a large enough effect in the signal ratio, with a control signal flat, not every such curve was filed as active; the % refers to the signal ratio;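 also: cells stimulated with 9-cis-retinoic acid as agonist; % is scaled to controls: 0 for no effect and ±100 for the full control effect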); conditions: HEK293T RXRa-UAS-bla, beta-lactamase ratio, antagonist mode; measured here: W530 green channel, cytotoxicity proxy
In short: (§1)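 Beta-lactamase reporter inhibition, read as CCF4 fluorescence ratio (ex 405, em 460/530 nm) after 2 h at RT. HEK293T UAS-bla cells, 2500/well, were stimulated with 9-cis-RA at 500 or 100 nM final alongside test compound for 18 h at 37 C.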

[10] = target: Retinoic acid receptor RXR-alpha (Homo sapiens) (UniProt P19793); assay: as above; conditions: HEK293T RXRa-UAS-bla, beta-lactamase ratio, antagonist mode
In short: as §1

[11] = target: Thyroid hormone receptor beta (Homo sapiens) (UniProt P10828); assay: qHTS assay for small molecule antagonists of thyroid hormone receptor beta signaling (AID 588547; active = well fitted inhibition curve with a large enough effect in the signal ratio, with a control signal flat, not every such curve was filed as active; the % refers to the signal ratio;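 also: cells stimulated with 0.4 nM T3 agonist during compound exposure; series mostly up to about 77 µM; % is scaled to controls: 0 for no effect and ±100 for the full control effect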); conditions: TR-UAS-bla HEK293, beta-lactamase ratio, antagonist mode, 18 h
In short: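 Inhibition of T3-driven (0.4nM final) beta-lactamase reporter activity was measured over 0.59 nM to 92 uM compound after 18 h at 37 C. The cells were GripTite HEK293 TR-UAS-bla in charcoal/dextran-stripped serum, with CCF4 ratio read-out and IC50 from Hill fits.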

[12] = qHTS assay for small molecule activators of the nuclear factor-kappa B (NF-kB) signaling pathway (AID 651749; active = well fitted activation curve with a large enough effect in the signal ratio; the % refers to the signal ratio; also: series mostly up to about 77 µM; % of control where 0% means no effect); conditions: NF-kB-bla ME-180 cells, beta-lactamase FRET ratio, 16 h; activation: stronger effect = higher value
In short: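 Readout: beta-lactamase reporter driven by an NF-kB response element, detected fluorescently as loss of FRET. Cells were the ME-180 line, treated 16 hr at 37C with pin-transferred compound.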

[13] = qHTS assay for environmental chemicals that activate the Aryl hydrocarbon Receptor (AhR) signaling pathway (AID 651777; active = well fitted curve in the direction sought with a large enough effect; an effect the other way counts as inactive or inconclusive; also: % of control where 0% means no effect; nearly all actives have a fitted effect of over 15% in size); conditions: 1A2-DRE human hepatoma cells, luciferase, 24 h; activation: stronger effect = higher value
In short: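 Reporter gene assay: hepatoma cells with DRE/CYP1A2-luciferase, 24 hr compound incubation at 37 C, 5% CO2, luminescence after One-Glo (30 min, RT).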

[14] = qHTS assay for small molecule agonists of the antioxidant response element (ARE) signaling pathway measured by Nrf2-dependant transcriptional activity - cell viability counter screen (AID 720653; active = well fitted curve in the direction sought with a large enough effect in the repeat runs; an effect the other way counts as inactive or inconclusive; also: % is scaled to controls: 0 for no effect and ±100 for the full control effect); conditions: ARE-bla HepG2 viability, CellTiter-Glo ATP luminescence, 16 h; max response: stronger effect = lower value
In short: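 Cytotoxicity counter screen: intracellular ATP quantified by CellTiter-Glo luminescence in the same ARE-bla HepG2 plates, after 16 h compound exposure and a 2 h beta-lactamase substrate step.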

[15] = qHTS assay for cell viability of HEK293 cells (AID 743288; active = well fitted curve in the direction sought with a large enough effect; an effect the other way counts as inactive or inconclusive; also: % is scaled to controls: 0 for no effect and ±100 for the full control effect; nearly all actives have a fitted effect of over 50% in size); conditions: ATP luminescence (CellTiter-Glo), 18 h; max response: stronger effect = lower value
In short: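 The Tox21 protocol used parental HEK293 cells treated for 18 h at 37 C with compounds delivered by pintool; ATP-coupled luminescence after 30 min at room temperature gave viability.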

[16] = qHTS assay for cell viability of the p53RE-bla HCT-116 cell line (AID 743292; active = well fitted curve in the direction sought with a large enough effect; an effect the other way counts as inactive or inconclusive; also: % is scaled to controls: 0 for no effect and ±100 for the full control effect; nearly all actives have a fitted effect of over 55% in size)
In short: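 ATP-based luminescence, 16 h compound exposure at 37 C, p53RE-bla HCT-116 cells at 4,000/well.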

[17] = target: Nuclear receptor subfamily 1 group I member 2 (Rattus norvegicus) (UniProt Q9R1A7); assay: qHTS assay for small molecule activators of the rat pregnane X receptor (rPXR) signaling pathway (AID 651751; call rule not given here; also: 0% is about no effect); conditions: rPXR reporter cells, luciferase (One-Glo), 24 h
Sequence of Nuclear receptor subfamily 1 group I member 2 (Rattus norvegicus) (Q9R1A7 whole entry, looked up): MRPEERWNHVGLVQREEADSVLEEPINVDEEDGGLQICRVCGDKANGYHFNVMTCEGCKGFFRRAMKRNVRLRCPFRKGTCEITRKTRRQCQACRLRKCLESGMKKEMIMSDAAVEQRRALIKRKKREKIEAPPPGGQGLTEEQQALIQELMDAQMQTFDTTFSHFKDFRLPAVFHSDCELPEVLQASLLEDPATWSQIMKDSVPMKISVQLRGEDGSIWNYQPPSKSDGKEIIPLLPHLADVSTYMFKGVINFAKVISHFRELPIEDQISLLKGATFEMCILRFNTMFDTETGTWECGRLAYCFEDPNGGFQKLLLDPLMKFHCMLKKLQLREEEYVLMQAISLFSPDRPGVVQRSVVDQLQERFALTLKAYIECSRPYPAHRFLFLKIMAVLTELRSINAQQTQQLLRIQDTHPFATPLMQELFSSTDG

[18] = qHTS assay for small molecule activators of the human pregnane X receptor (PXR) signaling pathway (AID 720659; call rule not given here; also: 0% is about no effect)
[19] = target: Peroxisome proliferator-activated receptor alpha (Homo sapiens) (UniProt Q07869); assay: qHTS assay for small molecule agonists of the peroxisome proliferator-activated receptor alpha (PPARalpha) signaling pathway (AID 651778; active = well fitted curve in the direction sought with a large enough effect; an effect the other way counts as inactive or inconclusive; also: % of control where 0% means no effect); conditions: PathHunter PPARalpha complementation, chemiluminescence, 6 h; max response: stronger effect = higher value
Sequence of Peroxisome proliferator-activated receptor alpha (Homo sapiens) (Q07869 whole entry, looked up): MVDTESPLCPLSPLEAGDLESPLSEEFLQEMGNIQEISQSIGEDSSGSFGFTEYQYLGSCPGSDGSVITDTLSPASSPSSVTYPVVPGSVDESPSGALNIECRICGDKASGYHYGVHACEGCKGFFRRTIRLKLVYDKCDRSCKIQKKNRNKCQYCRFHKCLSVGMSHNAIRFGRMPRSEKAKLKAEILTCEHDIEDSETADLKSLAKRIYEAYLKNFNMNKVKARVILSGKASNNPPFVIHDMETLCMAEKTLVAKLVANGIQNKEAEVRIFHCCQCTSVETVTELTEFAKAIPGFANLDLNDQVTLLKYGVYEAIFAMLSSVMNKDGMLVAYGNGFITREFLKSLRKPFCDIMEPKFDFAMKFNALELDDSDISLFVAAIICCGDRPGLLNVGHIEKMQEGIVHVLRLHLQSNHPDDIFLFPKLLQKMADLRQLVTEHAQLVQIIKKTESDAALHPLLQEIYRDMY
In short: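 Chemiluminescence from complemented enzyme reported PPARalpha activation in cells after 6 hr of compound treatment at 37 C. The detection reagent was incubated for 60 min at room temperature, and compounds were scored as agonists.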

[20] = qHTS assay for small molecule agonists of the antioxidant response element (ARE) signaling pathway measured by Nrf2-dependant transcriptional activity (AID 720636; active = well fitted curve in the direction sought with a large enough effect in the repeat runs; an effect the other way counts as inactive or inconclusive;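 also: HepG2 cells with an ARE-driven luciferase reporter; % of control where 0% means no effect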)
In short: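 Nrf2-dependent transcription is measured in ARE-luc HepG2 cells: compound is applied for 16 hr at 37 C after a 6 hr attachment period, and luciferase activity is quantified by luminescence using ONE-Glo.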

Cc1ccc(S(=O)(=O)N=C=O)cc1
5.8%: max response [3]
inactive: Potency [1] | Potency [2] | outcome [4] | outcome [5] | Potency [7] | Potency [8] | max response [10] 12.7% | activity change % (negative = inhibition) [11] 8.97% | activation [12] -0.506% | activation [13] -0.31% | max response [14] -7.8% | max response [15] -6.04% | Potency [16] | max response [17] -1.2% | outcome [18]
15.4%: max response [6]
-8.47%: max response [9]

NNS(=O)(=O)c1ccc(Oc2ccc(S(=O)(=O)NN)cc2)cc1
18.7%: max response [3]
inactive: Potency [1] | outcome [4] | outcome [5] | Potency [7] | Potency [8] | max response [10] -7.05% | activity change % (negative = inhibition) [11] -2.89% | activation [12] -1.01% | activation [13] 0.263% | max response [19] -6% | Potency [20] | max response [14] -13.9% | max response [15] 0.11% | Potency [16] | max response [17] 8.65% | outcome [18]
-6.27%: max response [6]
-11.5%: max response [9]
active: Potency [2] 447 nM

CC(C)(C)C1CCC(O)CC1 (stereo not given)
-7.35%: max response [3]
-0.1%: max response [9]
inactive: Potency [1] | Potency [2] | outcome [4] | outcome [5] | Potency [8] | max response [10] 3.31% | activity change % (negative = inhibition) [11] -2.02% | activation [12] 0.471% | Potency [20] | max response [14] 2.04% | max response [15] 1.92% | Potency [16] | max response [17] 1.71% | outcome [18]

CCCCOC(=O)/C=C\C(=O)OCCCC
inactive: Potency [1] | Potency [2] | Potency [7] | Potency [8] | activity change % (negative = inhibition) [11] 17.7% | activation [13] 0.228% | max response [19] -0.617% | Potency [20] | max response [14] 14% | max response [15] -1.23% | Potency [16] | max response [17] 0.138% | outcome [18]
-15%: max response [6]
-0.0728%: max response [9]

OC1CCCCCCCCCCC1
inactive: Potency [1] | Potency [2] | outcome [4] | Potency [7] | Potency [8] | activation [12] 0.918% | activation [13] 1.93% | max response [19] -2.43% | Potency [20] | max response [14] 3.88% | max response [15] -8% | Potency [16] | max response [17] -3.86% | outcome [18]
-1.99%: max response [9]
17.8%: max response [3]
10.2%: max response [6]

C[N+](C)(C)CC(O)CCl (stereo not given)
inactive: Potency [1] | Potency [2] | outcome [4] | outcome [5] | Potency [7] | Potency [8] | activity change % (negative = inhibition) [11] -6.17% | activation [12] -1.69% | activation [13] 0.882% | max response [19] -0.685% | Potency [20] | max response [14] 0.797% | max response [15] -11.6% | Potency [16] | max response [17] 0.555% | outcome [18]
1.91%: max response [3]
-3.49%: max response [6]
-3.33%: max response [9]

C/C(=C\C(C)CC(C)CC(C)C)C1CC(=O)OC1=O (stereo not given)
-6.65%: max response [9]
inactive: Potency [1] | Potency [2] | outcome [4] | outcome [5] | Potency [7] | Potency [8] | max response [10] 4.94% | activity change % (negative = inhibition) [11] 0.311% | activation [12] -0.74% | activation [13] 1.33% | max response [19] -0.902% | Potency [20] | max response [14] -17.9% | max response [15] -7.26% | Potency [16] | max response [17] 3.67% | outcome [18]
29.8%: max response [3]
7.08%: max response [6]
